These results are taken from PubChem BioAssay AID2315 (National Center for Advancing Translational Sciences (NCATS), 2010).

Out of some 290,000 compounds screened, about 27,000 (9.3%) were called active. The sample as a whole holds a higher share of actives than the screen did. Values without a mark were called inactive. Cut-off read from the data, not from the text of the source: active = inhibition mostly above about 28% (no sharp cut-off); inactive = mostly below about 43%.

This experiment can be described thus: A qHTS for Small Molecule Inhibitors of Shiga Toxin. Note: 0% is about no effect. Particulars: Vero cells, Shiga toxin protein synthesis inhibition reporter; at 38.7 µM, stronger effect = higher value.
A word on the inhibition: it is the drop in the measured response relative to a control, in per cent. In the case of `O=C1CCCC(O)=C1N=Nc1ccc2ncsc2c1`, the inhibition is 87.8% (active).

On to `Brc1ccccc1C1Nc2cccc3cccc(c23)N1`, for which the inhibition was -2.7%. Consider `COc1ccc(C2(C)NC(=O)N(CC(=O)c3ccc4c(c3)OCO4)C2=O)cc1` (stereo unspecified), for which the inhibition was 20.5%. Take `COc1ccccc1CN(C)C(=O)c1cc2ccccc2o1`: the inhibition is 5.75%. With `Cc1ccccc1NC(=O)CCOc1ccccc1`, the inhibition is 58% (active). For `O=C(NNC(=S)Nc1ccc(Br)cc1Cl)c1ccco1` the value was 59.2% (active); for `Cn1c(S(=O)(=O)O)nc2ccccc21`, -9%. `CC(=O)Nc1ccc(S(=O)(=O)N2CCC(C(=O)N[C@@H](Cc3ccccc3)C(=O)O)CC2)cc1`: the inhibition is -6.49%. Then `O=C1N=C(N2CCCC2)S/C1=C\c1cccc(Br)c1`, with 34.8%; and `Cn1cnnc1SCc1nnc(-c2ccccc2Br)o1`, with 58.3% (active). For `O=C(Cn1c(-c2cncs2)nc2ccccc21)NC1CCCC1` the value was -2.75%; for `COc1ccc(/C=N/NC(=O)c2ccncc2)cc1CN1CCCc2ccccc21`, -1.95%. Take `Clc1cc(NC2CCCCC2)ncn1`: the inhibition was -10.3%. On to `Oc1ccc(Cl)cc1C1C=C(c2ccc3c(c2)OCO3)NC(c2c(F)cccc2Cl)N1` (stereo unspecified), for which the inhibition was 68.7% (active). For the compound `CC(C)C(C(=O)NCc1ccco1)N(CC1CCCO1)C(=O)CNS(=O)(=O)c1ccc(F)cc1` (stereo unspecified), the inhibition is -0.539%. On to `CCN1CCN(C(=O)CSc2ccc(C)cc2)CC1`, for which the inhibition is 52.4%.

For the compound `Cc1ccccc1CSCCNC(=O)c1ccc(N(C)S(=O)(=O)c2ccccc2)cc1`, the inhibition was -13.5%. Then `CCCNC(=O)COc1coc(CN2CCN(Cc3ccccc3)CC2)cc1=O`, with -16.7%; and `CCc1ccc(C(=O)COC(=O)c2ccco2)cc1`, with 56.1% (active); and `Cc1cccc(OCc2ccc(C(=O)Nc3ccc(F)cc3)cc2)c1`, with -8.13%.

For `O=C(CN(C(=O)c1csnn1)c1ccc(Br)cc1)NC1CCCC1`, the inhibition was -6.01%. `COc1ccc2c(c1)c1nc3n(c(=O)c1n2CC(=O)Nc1ccccc1)CCS3`: the inhibition was 10.6%.

For the compound `Cc1cccc(C(=O)N2CCN(S(=O)(=O)N3CCCCC3)CC2)c1`, the inhibition is 12.6%. For `O=C(O)c1c(NC(=O)N2CCCC2)sc2c1CCCC2` the value was 36.9%.

Consider `CCOC(=O)CCCN1CC(O)=C(c2nc3ccccc3s2)C1=N`, for which the inhibition is 21.6%. For `O=C(NCCc1c[nH]c2ccccc12)c1cc2ccccc2oc1=O`, the inhibition was 121% (active). Then `C=CCN1C(=O)C2(OCCCO2)c2cccc(Cl)c21`, with -3.46%. In the case of `CCOC(=O)CSc1nc2sc3c(c2c(=O)[nH]1)CC(C)(C)OC3`, the inhibition is -6.92%. For `Cc1cc(C)n(CCNS(=O)(=O)c2ccc(Cl)cc2)n1` the value was -3.35%.

On to `O=C(Oc1ccc(Br)cc1)c1cccnc1`, for which the inhibition was 22.6%. For the compound `O=C(Nc1ccc(Br)cn1)c1ccc([N+](=O)[O-])cc1Cl`, the inhibition is 119% (active). Consider `CCOC(=O)Cc1csc(SCC(=O)NC(C)C23CC4CC(CC(C4)C2)C3)n1` (stereo unspecified), for which the inhibition was 3.03%. As to `CSc1nnc(CNC(=O)c2ccccc2)n1-c1ccc(F)cc1`, the inhibition was -6.7%.

Regarding `NC(=O)C1CCN(C(=O)/C(=C/c2ccco2)NC(=O)c2ccccc2)CC1`, the inhibition was -19%. With `CCOCCOC(=O)C1=C(C)NC(=O)NC1c1ccc2c(c1)OCO2` (stereo unspecified), the inhibition is -11.9%. `CSc1nnc2ccc(-c3ccc(C)cc3)nn12`: the inhibition was 5.52%. As for `C/C(=N\NC(=O)c1cccnc1)c1ccc(-c2ccccc2)cc1`, the inhibition is 20.1%. For the compound `CCOc1ccc(NC(=O)Nc2ccc(N(C)C(C)=O)cc2)cc1`, the inhibition is 73.9% (active). On to `Cc1ccc2nc(N3C(=O)C(O)=C(C(=O)c4ccco4)C3c3cccc(O)c3)sc2c1` (stereo unspecified), for which the inhibition is 71.4% (active). Consider `Cc1ccc(CN2CCNC(=O)C2CC(=O)NCc2csc(C(C)C)n2)cc1` (stereo unspecified), for which the inhibition is -6.42%. For `CCc1ccc(C(CNc2nc(C(F)(F)F)nc3ccccc23)N(C)C)cc1` (stereo unspecified), the inhibition was -12.5%. For `O=C(Cc1c(F)cccc1Cl)N1CCN(C(=O)c2ccco2)CC1`, the inhibition was -5.75%. For the compound `Cc1c(Cl)cccc1NC(=O)[C@@]1(CC(=O)O)CC(/C=C/c2ccccc2)=NO1`, the inhibition was 4.14%.

For the compound `COc1cccc(OC)c1C(=O)Nc1c(C(=O)N2CCN(c3ccccn3)CC2)oc2ccccc12`, the inhibition was 3.52%.

As to `Cc1cc(NC(=O)CN2CCCCC2C)nc2c1c(=O)oc1ccccc12` (stereo unspecified), the inhibition is -0.755%.

`CN(C)C(=O)Cn1c(=O)n(S(=O)(=O)c2ccccc2)c2ccccc21`: the inhibition is -3.04%.

For `O=C(OCCN=C1NS(=O)(=O)c2ccccc21)c1cccc([N+](=O)[O-])c1`, the inhibition is -7.24%. `CC(=O)c1cccc(NC(=O)c2ccncc2)c1`: the inhibition is -0.119%.

Take `COc1cccc(C(=O)N/N=C(\C)c2cccc(NC(=O)c3ccc(F)cc3)c2)c1OC`: the inhibition was 77.4% (active). For the compound `Cc1csc(SCC(=O)Nc2sccc2C#N)n1`, the inhibition was 34%. For the compound `Cc1cc(Br)ccc1NC(=S)NC1CCCC1`, the inhibition was 35.4%.

For the compound `Cc1cc(O)c(C(=O)/C=C/c2c(F)c(F)c(F)c(F)c2F)c(=O)o1`, the inhibition was 68.6% (active).

As for `COc1cc2ccccc2cc1C(=O)Nc1ccc(NC(=O)c2cccs2)cc1`, the inhibition is 15.8%.

With `COc1cc2c(C(=O)O)c(C)n(C)c2c2ccccc12`, the inhibition is -4.47%. Then `COc1ccc(S(=O)(=O)NCC(=O)NCc2cc(=O)n(C)c(=O)n2C)cc1F`, with -4.87%; and `N/C(=N\OC(=O)c1ccc([N+](=O)[O-])cc1)c1ccccn1`, with 71% (active); and `COc1ccccc1CCNC(=O)c1cnccn1`, with 10.7%. On to `O=C(NCCOCc1ccc(Cl)cc1)c1ncn[nH]1`, for which the inhibition was 10.4%. As for `O=C(CCN1C(=O)[C@H]2CC=CC[C@H]2C1=O)NCc1nc(-c2ccccc2)no1`, the inhibition is 24.8%. Regarding `O=C(NCc1ccccc1)C(c1cccnc1)N(C(=O)c1csnn1)c1ccc(F)cc1` (stereo unspecified), the inhibition was 1.7%. Take `COc1cc(C(=O)NC(=S)NCc2ccco2)cc(OC)c1OC`: the inhibition is -9.57%.
